Screens as filed in PubChem BioAssay.
This excerpt belongs to a sample that is enriched for hits.
Tg IFNy HTS – T. gondii growth inhibition under IFN-gamma; Toxoplasma gondii growth in IFN-gamma-treated host cells; active compounds read low; activity change, negative = inhibition, % (test concentration not listed); 69,000 tested, 3.8% active; in the data active = activity change below about -70%, passing the limit was not always enough;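 also: host cells are HeLa cells infected with Toxoplasma gondii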
The depositor's hits bear a star; ! = repeats disagree.

SMILES | Tg IFNy HTS
COc1ccc(CNC(=O)CCC2N=C3c4ccccc4N=C(SCc4ccccc4Cl)N3C2=O)cc1 (centres undefined) | -28
CCS(=O)(=O)N1CCN(C(=O)C2=C(C)NC(=O)NC2C)CC1 (centres undefined) | -14
Nc1nc(Nc2ccccc2)nc2c1ncn2C1OC(CO)C(O)C1O (centres undefined) | 17
COc1cc(-c2cccc(NC(C)=O)c2)cc(OC)c1OC | 11
COc1ccc(N2CCN(C(=O)Cn3ncc4c(N5CCCCC5)ncnc43)CC2)cc1 | 10
CCN(CC)CCN(Cc1ccc(-c2ccc(C(F)(F)F)cc2)cc1)C(=O)Cn1c(SCc2ccc(F)cc2)nc(=O)c2c1CCC2 | -76*
O=C(Cn1c(=O)cc(C(=O)N2CCc3ccccc3C2)c2ccccc21)NCc1ccccc1Cl | -9
CC(C)C(=O)N1CCc2nc(C(=O)N3CCCCC3)sc2CC1 | 53
O=C(Nc1cc(C(F)(F)F)ccc1N1CCCCC1)c1ccncc1 | 16
CCCCCN1C(=O)C2(NCCc3c2[nH]c2ccc(OC)cc32)c2ccccc21 (centres undefined) | 16
CCOc1cccc(C2c3[nH]c4ccccc4c3CCN2C(=O)c2ccccc2F)c1 (centres undefined) | -65
O=C(NCc1cccnc1)c1ccccc1C(=O)Nc1sc2ccccc2c1Cl | -94*
Cc1ccc(NC(=O)CC(=O)N2CCN(Cc3ccc4c(c3)OCO4)C(=O)C2)cc1 | -52
COc1ccccc1-n1c(-c2ccc(Br)cc2)cc2c1CC(C)(C)CC2=O | -92*
COc1ccc(CCNC(=O)c2nc(-c3cccc(F)c3)n3c2CCCCC3)cc1OC | -115*
CCN(CC)CCOC(=O)C(c1ccccc1)c1ccccc1 | 22
Cc1c[nH]c(CN2CCCC(O)(CO)C2)c(C)c1=O (centres undefined) | 0
CC(=O)N1CCC(c2c(C(=O)N3CCC(Cc4ccccc4)CC3)sc3ccccc23)C1 (centres undefined) | -28
CCc1ccc(S(=O)(=O)N2CCc3nc(-c4cccc(OC)c4)sc3C2)cc1 | -46
CS(=O)(=O)NC[C@@]12COC[C@H]1CN(C(=O)COC1CCCC1)C2 | 8
CC(c1cccc(-c2ccc[nH]c2=O)c1)N1CCCC1 (centres undefined) | 3
O=C(Nc1ccccc1)c1cc([N+](=O)[O-])ccc1Cl | 14
CN(c1ncccc1CNc1nc(Nc2ccc3c(c2)CC(=O)N3)ncc1C(F)(F)F)S(C)(=O)=O | -80*
COC[C@@H]1CCC2C(CCN2C(=O)CCc2ccccc2)O1 (some centres undefined) | -43
O=C1c2ccc3c4c(ccc(c24)C(=O)N1c1ccccn1)C(=O)N(c1ccccn1)C3=O | -90*
SMILES | Tg IFNy HTS
CC(=O)N1CCC(C(=O)NCc2ccccc2)(N(Cc2ccc(F)cc2)C(=O)c2ccc(C)cc2)CC1 | -41
CCc1c(C)[nH]n2c(=O)cc(-c3nn(CC)cc3Cl)nc12 | -3
COc1ccccc1-c1nc(Cn2ccn3nc(-c4cccs4)cc3c2=O)c(C)o1 | 51
Oc1c(Cl)cc(Cl)cc1C1Nc2cc(Cl)c(C(F)(F)F)cc2N1 (centres undefined) | -88*
CNS(=O)(=O)CCn1cnc(-c2ccccc2)c1-c1ccc(C)cc1F | -9
COc1ccc2[nH]cc(C3N4CC5(C)CN3CC(C)(C4)C5=O)c2c1 (centres undefined) | 11
CSC1SCC2C(=O)N(C)C(C(C)C)C(=O)OCC(NC(=O)c3cnc4ccccc4n3)C(=O)NC(C)C(=O)N(C)C1C(=O)N(C)C(C(C)C)C(=O)OCC(NC(=O)c1cnc3ccccc3n1)C(=O)NC(C)C(=O)N2C (centres undefined) | -77*
Cc1ccc2[nH]cc(-c3nccc(C(F)(F)F)n3)c2c1 | -12
COc1cc(C)ccc1-c1c(-c2ccccc2)ncn1C(C)Cc1cnccn1 (centres undefined) | -4
CCn1c(CC2CCN(c3ccnc4ccccc34)CC2)nn(C)c1=O | -3
CNC(=O)[C@@H]1COC[C@@H]2CN(Cc3nccs3)C[C@@H]21 | -36
C=CCN(Cc1ccco1)Cc1cc2ccccc2n(C)c1=O | 10
FC(F)(F)c1ccnc(NCc2ccc3c(c2)OCO3)n1 | 51
CCN1CCN(CC2(O)CCCN(CCCc3ccccc3)C2=O)CC1 (centres undefined) | 0
CCCc1cc(=O)n2[nH]c(C(F)(F)F)c(-c3ccc(OC)cc3)c2n1 | -27
O=C(OCC(O)CNC12CC3CC(CC(C3)C1)C2)C12CC3CC(CC(C3)C1)C2 (centres undefined) | -89*
Cc1ccc(S(=O)(=O)Nc2ccc3c(c2)C(=O)N([C@@H](C)CO)C[C@@H](C)[C@@H](CN(C)S(=O)(=O)c2cccs2)OCCCC[C@@H](C)O3)cc1 | -99*
CSc1ccc(NC(=O)N2CCC(c3nc(C(=O)N4CCCC4)c(C)o3)CC2)cc1 | -84*
Cc1cccc(COCC2CC3OCCN(Cc4ccco4)C3C2)n1 (centres undefined) | 3
C[C@@H]1CN([C@H](C)CO)C(=O)c2cc(N(C)C)ccc2O[C@H]1CN(C)Cc1ccc(Oc2ccccc2)cc1 | 60
NC(=S)NN=C1Cc2ccccc2C1 | 68
COc1cccc(COC2CN(CC(C)C)C(=O)CN(C(=O)c3ccc(C#CC(C)(C)O)o3)C2)c1 (centres undefined) | -7
CCOC(=O)c1[nH]c(C)c(C(=O)OCC)c1C | 146
O=C1NC2(C=Cc3c(ccc4ccccc34)O2)Oc2ccccc21 (centres undefined) | -107*
CCOc1ccccc1NC(=O)C(=O)NCCc1csc(-c2ccc(Cl)cc2)n1 | -51
SMILES | Tg IFNy HTS
COC(=O)[C@@H]1C[C@@H](N(C)C)CN1C(=O)c1cc(C2CC2)nc2onc(C)c12 | 8
Cc1nc2c(c3c1[nH]c1ccccc13)C(=O)CC(C)(C)C2 | -15
Cc1nc(CC(=O)N2CCCC2c2ccc3c(NCc4ccccc4)n[nH]c3n2)cs1 (centres undefined) | -76*
CCCc1nc(N2CCc3c(c(CO)nn3C)C2)c2cnn(C)c2n1 | -52
COc1ccc(-c2cnc3n2CCN(C)C32CCN(C3CCCC3)CC2)cc1 | 6
CCCS(=O)(=O)N1C[C@H](N(C)Cc2ccco2)C2OCCCC21 (some centres undefined) | -5
Cc1ccc2[nH]c(=O)c(Cc3ccccc3)c(O)c2c1 | 10
C[C@H]1[C@@H](O)O[C@@H]2O[C@@]3(C)CC[C@H]4[C@H](C)CC[C@@H]1[C@@]24OO3 | -94*
COc1ccc(-c2cc(-c3ccc(OC)cc3)nc(-c3ccc(C)o3)c2)cc1 | 37
COc1ccc(-n2c(=O)c(C(=O)Nc3ccc4c(c3)OCCO4)c(O)c3cccnc32)cc1 | -4
CC(C)(C)c1cc(C(C)(C)C)n(-c2ncc(C(F)(F)F)cc2Cl)n1 | -24
COc1cccc(-c2ccc(NC(=O)c3ccc(Cn4cnnn4)cc3)cc2)c1 | 0
OCCCNCc1[nH]c2ccccc2c1Cl | -46
Cc1cccc(-c2nc(Cn3nnc(C(=O)NCc4ccc(Br)cc4)c3C)c(C)o2)c1 | -32
COCCn1nnnc1C(C(C)C)N1CCC(Cc2ccccc2)CC1 (centres undefined) | -2
COc1ccc(-c2nc(C(=O)Nc3ccnn3C3CCN(C)CC3)cs2)cc1 | -31
C[C@@H]1CN([C@H](C)CO)S(=O)(=O)c2ccc(C#CC(C)(C)O)cc2O[C@H]1CN(C)Cc1ccc(F)cc1 | -116*
Cc1c(C(=O)N2CCC(O)(Cn3ccnc3C)CC2)oc2c1C(=O)CC(C)(C)C2 | 127
COc1cccc(Nc2nc(-c3nnc(-c4ccc(C)cc4)o3)nc3ccccc23)c1 | 95
Cc1nn(C)c(C)c1-c1cc(C(=O)N2CCC(O)(CN(C)C)C2)n(C)n1 (centres undefined) | 3
COc1cccc2cc(C(=O)Nc3cnn(Cc4cccc(F)c4)c3)c(C)nc12 | 2
COc1ccc(C2NC(=S)NC3=C2CCc2ccccc23)cc1 (centres undefined) | 89
CC1=C(C(=O)NCC2CCCO2)C2(CCN(S(=O)(=O)c3cccs3)CC2)OC1=O (centres undefined) | -2
